DRD3 antagonist: qHTS of D3 Dopamine Receptor Antagonist: qHTS; D(3) dopamine receptor (Homo sapiens), P35462; max response, negative = inhibition, %; 360,000 compounds, 2.5% hits; D3R cells, DiscoveRx beta-arrestin luminescence, antagonist mode; stronger effect = lower value; in the data active = max response below about -50%; inconclusive = no clear call, values can overlap the other calls; note: % is set by controls: 0 for no effect and ±100 for the full control effect
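Cells expressing the human receptor were seeded at 1500 cells/well, incubated overnight at 37 degrees C in 5% CO2, then exposed to library compounds with dopamine controls for 90 minutes at 37 degrees C before luminescent detection.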
Giardia killer: Small Molecules that selectively kill Giardia lamblia: qHTS. Giardia lamblia trophozoite viability. activity change, % at 7.66 µM, hits read low. 340,000 compounds, 0.15% hits. AID 540267, 2011; in the data active = activity change below about -80%; inconclusive = between about -30% and that limit;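 note: parasites exposed to compound for two days anaerobically before the ATP read; % is set by controls: 0 for no effect and ±100 for the full control effect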
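ATP-content bioluminescence gauges trophozoite survival. Cells (100/well) receive compound and incubate anaerobically for 48 hrs at 37 deg C; detection reagent follows for 15-30 min at room temperature.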
DRD3 agonist: qHTS of D3 Dopamine Receptor Agonist: qHTS. D3R DiscoveRx beta-arrestin cells, luminescence, 90 min. max activation, %. 410,000 compounds, 0.58% hits. AID 652048, 2013; in the data active = max activation above about 30%; note: 0% is about no effect
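Cells at 1500/well, incubated overnight, then treated with pinned compounds (dopamine as control) for 90 min at 37 degrees C. DiscoveRx reagent added for 30 - 60 minutes at room temperature; luminescence read.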
B2AR arrestin: qHTS assay of beta-arrestin-biased ligands of beta2-adrenergic receptor; AID 492947, 2010; Potency, µM (series often up to 46.1 µM), inactives show top-dose activation, most hits filed as activators; 330,000 compounds, 0.02% hits; beta-arrestin recruitment to beta2AR, cell-based reporter; active = well fitted activation curve with a large enough effect; inconclusive = small, poorly fitted or top-dose-only effect;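 note: potency is the fitted concentration of half-maximal effect; 0% = DMSO controls and full agonism = EC100 isoproterenol or metaproterenol; nearly all actives have a fitted effect of over 65% in size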
Target sequence (P07550 whole entry, looked up): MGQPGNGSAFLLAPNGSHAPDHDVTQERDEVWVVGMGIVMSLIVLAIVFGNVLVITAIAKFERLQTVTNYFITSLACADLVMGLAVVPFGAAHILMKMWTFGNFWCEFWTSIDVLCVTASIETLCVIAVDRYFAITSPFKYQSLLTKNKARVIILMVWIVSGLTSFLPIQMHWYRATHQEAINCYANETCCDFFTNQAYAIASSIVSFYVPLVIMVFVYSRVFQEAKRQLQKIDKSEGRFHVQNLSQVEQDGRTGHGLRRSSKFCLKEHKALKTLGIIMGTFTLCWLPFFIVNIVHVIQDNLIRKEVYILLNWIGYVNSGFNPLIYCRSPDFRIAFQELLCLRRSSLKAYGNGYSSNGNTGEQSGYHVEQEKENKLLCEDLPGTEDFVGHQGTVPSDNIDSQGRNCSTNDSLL
* marks the source's active call; other numbers are inactive results; ? = inconclusive; . = no result given. Most compounds without a hit are left out; they make up all but 2.8% or so of the library.

SMILES	DRD3 antagonist	Giardia killer	DRD3 agonist	B2AR arrestin
Cc1ccccc1NC(=O)COC(=O)c1ccc(S(C)(=O)=O)c([N+](=O)[O-])c1	-98.1*	-6.2	-13.7	-0.4%
Cc1ccccc1-c1nc(CSc2nc3c(c(=O)[nH]2)CCC3)c(C)o1	189.2	-22.9	30.2*	-1.0%
CC[C@@H](C)[C@H](N)C(=O)O	.	.	-6.1	.
COc1ccc(-c2nc3ccccn3c2NC2CCCCC2)cc1SC1CCCCC1	33.2	17.6	23.2	-0.1%
CC1CN(c2ccccc2)c2nc3c(c(=O)[nH]c(=O)n3C)n2C1 (stereo unspecified)	-15.3	7.0	-4.3	-1.2%
Cc1cc(N2CCN(C)CC2)nc2ccc(NC(=O)Nc3ccccc3Br)cc12	.	.	-24.1	.
O=C(NC(c1ccc(Cl)cc1)c1ccsc1)C1CCN(CCOc2ccc(Cl)cc2)CC1 (stereo unspecified)	-84.3*	.	-15.9	.
CCOC(=O)c1sc(=S)n(-c2ccccc2)c1SC	5.0	-2.6	2.5	-0.2%
Cc1ccnc(SCc2ccc([N+](=O)[O-])cc2)n1	-57.4*	9.3	-4.5	0.2%
CCCc1cc(=O)[nH]c(Nc2cc(OC)ccc2OC)n1	-52.0*	1.7	-22.6	-0.3%
N=c1n(CCN2CCCCC2)c2ccccc2n1CC(=O)c1cccs1	-63.1*	14.7	-37.9	-0.8%
COc1ccc(Cl)cc1NC(=O)N1CCN(C2CCCCC2)CC1	-57.3*	6.2	-43.8	0.1%
COc1cccc(-c2nn(C)c3sc(C(=O)NCc4ccco4)cc23)c1	-3.6	13.9	0.0	-0.7%
CCOC(=O)C1(CCOc2ccccc2)CCN(Cc2cccc3c2OCO3)CC1	-60.0*	-0.4	-41.4	0.2%
COc1ccc(NC(=O)CSc2nnc3c(n2)[nH]c2ccc(S(=O)(=O)N(C)C)cc23)c(OC)c1	.	8.6	.	.
O=C(CN1C(=O)COc2ccccc21)NCCN1CCOCC1	-11.4	9.2	1.8	-0.1%
CCCCCCn1c(SCC#N)nc2ccccc2c1=O	.	8.5	.	.
Cc1ccc(NC(=S)N(CCCN2CCCC(C)C2)Cc2ccco2)cc1C (stereo unspecified)	-91.9*	-18.3	-23.5	0.0%
CNC(=S)NC1CC2CCCC(C1)N2Cc1ccc(C)cc1 (stereo unspecified)	-115.7*	1.1	-9.2	-0.9%
Cc1c(Cl)cccc1NC(=O)CSc1nc(=O)n(CCN2CCOCC2)c2c1CCC2	.	.	-10.3	.
S=C(NCCCc1cnc[nH]1)NCCCN(CCc1ccccc1)c1ccc(Br)cn1	.	-5.4	.	.
CNc1ncnc2c1ncn2[C@H]1CN(CCOC)C[C@@H](CO)O1	-55.9*	.	5.4	.
NC(CS)C(=O)O (stereo unspecified)	.	.	-2.7	.
O=C(NCCSc1c(-c2ccc(Br)cc2)[nH]c2ccccc12)c1ccc(S(=O)(=O)N2CCOCC2)cc1	.	.	14.8	.
CCn1c(O)c(N=N)c2ccccc21	4.3	-6.7	4.5	0.1%
SMILES	DRD3 antagonist	Giardia killer	DRD3 agonist	B2AR arrestin
Cc1cc(C)c2c(N)c(C(=O)Nc3ncc(C)s3)sc2n1	15.3	-107.6*	-9.6	-0.3%
CCOC(=O)c1c(NC(=O)CSc2cn(CCNC(=O)c3ccccc3OC)c3ccccc23)sc2c1CCCC2	.	.	6.3	.
Cc1ccccc1NC(=O)Cc1nc(COC(=O)c2cccc(C)c2O)cs1	16.6	6.9	1.3	0.7%
O=C(CN1CCN(c2ccccn2)CC1)Nc1ccc(F)c(F)c1	17.9	7.5	22.1	0.5%
N#Cc1c(F)cccc1N1CCN(Cc2ccc3c(c2)OCO3)CC1	-91.0*	-16.3	-30.9	0.1%
O=C(COc1ccc2c3c(c(=O)oc2c1)CCC3)N[C@@H](CSCc1ccccc1)C(=O)O	1.2	-6.3	2.5	-0.1%
Cn1nnc2cc(NC(=O)NCc3ccc4c(c3)OCO4)ccc21	-89.7*	6.7	-20.1	-0.3%
O=C(Cc1ccccc1)Nc1cccc(-c2nc3cccnc3s2)c1	.	.	78.3*	.
Cc1ccc(S(=O)(=O)CCC(=O)OCC(=O)c2cc(C)ccc2C)cc1	4.3	-13.7	-6.1	-0.2%
C=C1CC[C@H](O)CC1=C/C=C1\CCC[C@]2(C)[C@@H]([C@H](C)CCCC(C)(C)O)CC[C@@H]12	.	.	-0.6	.
COc1cc(/C=C2\SC(=O)N(CC(=O)Nc3cccc(C)c3)C2=O)cc([N+](=O)[O-])c1O	38.8	-21.2	38.4*	0.0%
COc1ccc(Nc2nc(N3CCCCC3)c3ccccc3n2)cc1	?	-6.1	3.4	0.3%
Clc1ccc(CCNC(c2cccc(Cl)c2)c2nnc(-c3ccccc3)o2)cc1 (stereo unspecified)	.	.	-3.0	.
O=C(CSc1nc2c(c(=O)[nH]1)CN(Cc1ccc(F)cc1)CC2)Nc1cccc(C(F)(F)F)c1	.	.	4.4	.
O=C(Nc1ccc(C(=O)NCCCN2CCN(c3ccc(F)cc3)CC2)cc1)C1=CSCCO1	-92.4*	1.3	-22.1	0.4%
CN(C)c1nc2ccc(OCCN3CCCCC3)cc2s1	-68.1*	-1.9	-2.6	0.1%
O=C(c1n[nH]c(=O)c2ccccc12)N1CCOCC1	-59.3*	-0.7	-6.2	0.0%
COCCNc1nc(Oc2ccc(C(N)=O)cc2)c2sccc2n1	-2.5	.	43.1*	.
CCOC(=O)N1CCC(NC(=O)CCC(=O)N2CCOc3ccc(C)cc32)CC1	3.7	23.2	0.3	-0.3%
CCN1CCN(C(=O)c2ccc3c(=O)n(Cc4ccccc4OC)c(=S)[nH]c3c2)CC1	-50.1*	13.0	-6.9	0.2%
CCCSc1ncnc2c1c(-c1ccccc1)cn2-c1ccccc1OC	.	.	8.4	.
CC(=O)Nc1ccc(NC2=C(Cl)C(=O)c3ccccc3C2=O)cc1	-101.5*	2.9	-12.7	-0.9%
O=C1CS/C(=C\[N+](=O)[O-])N1c1ccccc1	-70.8*	-6.1	-4.0	-0.3%
CCc1nnc(NC(=O)c2nc(S(=O)(=O)Cc3cccc(C)c3)ncc2Cl)s1	-69.9*	-10.7	-23.8	-0.1%
Cc1ccc(C)c(NC(=O)CCN2CCN(c3ccccc3F)CC2)c1	-64.1*	-0.5	14.9	-1.0%
